A340 absorber: absorbance at 340 nm. compound absorbance at 340 nm, fold over control. fold change at 10 µM. 65,000 tested, under 10 active;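 active means at 10 µM dose, initial 340 nm absorbance at least 2 fold that of control wells; inactive means change under 2 fold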;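 further: initial absorbance extrapolated from kinetic A340 decline of NADH oxidation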
Fluor 339 460: intrinsic fluorescence of library compounds, ex339/em460 – biochemical, MLSMR library, data from DPM-DC assay, artefact control, profiling panel | compound autofluorescence, ex339/em460 nm, NADH buffer; stronger effect = higher value; 1 = no-compound wells, NADH background | fluorescence fold increase at 10 µM | hit rate 5.5% among 65,000;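 active means at 10 µM, mean starting fluorescence two-fold or more over control wells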;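 further: signal is the first read of a kinetic run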
PMK inhibit: S. pneumoniae PMK inhibition. inhibition, % at 10 µM. purified PMK, PK/LDH-coupled NADH absorbance 340 nm. hit rate 0.49% among 65,000. AID 539;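 active means top-ranked compounds by inhibition in the single 10 µM screen, taking a fixed number of the strongest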;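 further: 0% = full reaction with DMSO carrier and 100% = background rate without enzyme reaction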
DPM-DC inhibit: S. pneumoniae DPM-DC inhibition | purified DPM-DC, PK/LDH coupled NADH fluorescence | calls only at 10 µM | hit rate 0.49% among 65,000;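 active means the 320 compounds with the highest percent inhibition in the single-dose primary screen, excluding strongly autofluorescent ones, cut at about 32% in these data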;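 further: kinetic rate of NADH fluorescence loss reporting ADP formed by the decarboxylase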
NADH enzymes: inhibitors of enzymes used to reach an NAD/NADH endpoint; coupled PK/LDH NADH assays, four targets; IC50, µM (doses to about 10 µM), inactives show at the highest dose inhibition; hit rate 0.02% among 65,000; AID 774;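 active means single-dose screening hits from any of four coupled enzyme assays that gave an IC50 when retested across doses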;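 further: the DPM-DC format reads NADH fluorescence rather than 340 nm absorbance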
Spn MK inh: inhibitors of Streptococcus pneumoniae mevalonate kinase; inhibition, % at 10 µM; hit rate 0.48% among 65,000; purified MK, PK/LDH-coupled NADH absorbance 340 nm;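 active means ranked among the strongest by inhibition in the single 10 µM screen, a fixed top-ranked set picked for dose follow-up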
* hit, by the source's call; i = inactive; . = no result shown; + = active, no number. Only some compounds are listed: those with a hit (about 6.5% of all), similar ones and a draw of the others.

SMILES	A340 absorber	Fluor 339 460	PMK inhibit	DPM-DC inhibit	NADH enzymes	Spn MK inh
CCOC(=O)Cc1c(C)c2ccc(N(CC)CC)cc2oc1=O	1.04	4.37*	15.0	.	12.0%	9.0
O=C(Cn1nc(Cl)nc1Cl)c1cc2ccccc2oc1=O	0.97	2.16*	13.0	i	12.0%	8.0
COC(=O)c1[nH]c2cccc(OC)c2c1NC(=O)CCN1CCC(C)CC1	1.14	1.96	15.0	i	8.0%	0.0
CCOC(=O)c1c(NC(=O)c2cccs2)sc2c1CCCC2	1.11	2.26*	19.0	.	17.0%	14.0
CCC(=O)Nc1c(C)cc(C)cc1Cl	1	1.14	18.0	i	9.0%	8.0
CCOC(=O)C1CCN(c2nc3cc(OC)ccc3cc2C#N)CC1	0.99	2.09*	12.0	i	9.0%	7.0
COc1cccc(C2C(C(=O)c3cccs3)=C(O)C(=O)N2CCCn2ccnc2)c1OC (stereo not given)	0.99	0.99	7.0	i	4.0%	11.0
CN(CC(=O)Nc1ccncc1)S(=O)(=O)c1ccc(Cl)cc1	1.08	1.14	4.0	i	5.0%	11.0
O=C(CSc1nnc2ccccn12)Nc1ccccc1C(=O)NC1CC1	1.01	0.94	14.0	+	17.0%	0.0
CCc1cc(C(=O)Cc2nc3ccccc3[nH]2)c(O)cc1O	1.18	2.29*	12.0	i	16.0%	10.0
CC(C)c1nc2oc3c(NCc4cccnc4)ncnc3c2c2c1CCC2	1.05	2.1*	12.0	i	8.0%	5.0
CCOc1ccc(-n2c(SCC)nc3c(c2=O)SCC3)cc1	1.08	1.03	3.0	i	3.0%	6.0
Cc1nn(-c2ccccc2)c2sc(C(=O)N(CC(=O)NC3CCCC3)Cc3ccco3)cc12	1.05	1.18	1.0	i	3.0%	9.0
CCC(C)Sc1nnc(Cc2cc(=O)[nH]c(=O)[nH]2)n1-c1ccc(F)cc1 (stereo not given)	1.06	1.08	7.0	i	4.0%	6.0
Cc1cc(C)nc(NC(=O)CN2C(=O)c3ccccc3C2=O)n1	1.04	1.13	0.0	i	1.0%	4.0
Cc1cccc(C)c1NS(=O)(=O)c1c(C)[nH]c(=O)[nH]c1=O	1.01	1.16	6.0	i	2.0%	0.0
CCOC(=O)c1[nH]c(C)c(/C=N/O)c1C	1.05	1.04	6.0	i	5.0%	9.0
Cc1cc2nn(-c3cccc4ccccc34)nc2cc1N	1.18	3.58*	12.0	.	13.0%	14.0
CC1(C)CC(=O)C2=C(C1)OC(N)=C(C#N)C2Cc1ccccc1 (stereo not given)	1.03	1.06	0.0	i	2.0%	7.0
CCc1c(C(=O)Nc2ccc(S(=O)(=O)N3CCOCC3)cc2)csc1C	1.05	1.08	6.0	i	8.0%	10.0
Cc1oc2cc3c(C(=O)OCCN(C)C)c(C)oc3cc2c1C(=O)OCCN(C)C	1	1.05	0.0	i	10.0%	4.0
COC(=O)c1c(N)n(-c2cc(OC)cc(OC)c2)c2nc3ccccc3nc12	1	3.42*	9.0	.	3.0%	2.0
O=c1cc(-c2ccccc2)[nH]c2nc3ccccc3n12	1	2.48*	0.0	.	3.0%	11.0
CCCOc1ccccc1Nc1nnc(C)c(=O)[nH]1	1.04	1.1	5.0	i	8.0%	10.0
CCOCCCNc1ncnc2c1[nH]c1ccccc12	1.01	1.67	8.0	i	4.0%	6.0
SMILES	A340 absorber	Fluor 339 460	PMK inhibit	DPM-DC inhibit	NADH enzymes	Spn MK inh
O=C(CSc1ccc2nnc(-c3cccc(F)c3)n2n1)NCC1CCCO1 (stereo not given)	1	2.1*	12.0	i	14.0%	19.0
O=C(c1c[nH]c2ccc(S(=O)(=O)N3CCOCC3)cc2c1=O)N1CCCC1	1.09	4.19*	1.0	.	3.0%	4.0
Cc1ccc(S(=O)(=O)c2c(N)n(NC(=O)C3CC3)c3nc4ccccc4nc23)cc1	1.07	3.75*	15.0	.	14.0%	12.0
CCOC(=O)C1CCN(C(=O)Nc2ccccc2Cl)CC1	1.05	1.09	0.0	i	3.0%	8.0
CN(C(=O)Cn1c(=O)n(CCCCC(=O)NC2CCCC2)c(=O)c2ccccc21)C1CCCCC1	1	1.04	17.0	i	3.0%	3.0
CCOC(=O)c1cccc(NC(=O)c2cc3sccc3n2C)c1	0.99	1.11	13.0	i	7.0%	6.0
Cn1ncc2c(Nc3ccc(-c4ccccc4)cc3)ncnc21	1.06	3.06*	13.0	+	16.0%	0.0
CCOc1ccccc1N1CCN(Cc2cccc(OC)c2OC)CC1	1.06	1.06	2.0	i	17.0%	49.0*
Cc1ccccc1-n1c(=O)cc(NCc2ccc3c(c2)OCO3)[nH]c1=O	0.99	1.09	6.0	i	3.0%	3.0
COc1cc(C2C(C#N)=C(C)NC3=C2C(=O)CC(C)(C)C3)ccc1OCCO (stereo not given)	1.08	1.3	12.0	i	5.0%	4.0
COC(=O)c1cc(NC(=O)Cn2c(=O)cnc3ccccc32)cc(C(=O)OC)c1	1.09	1.53	17.0	i	8.0%	2.0
CCOC(=O)c1cc2sccc2n1CC(=O)N1CCN(C(=O)c2ccco2)CC1	0.98	1.1	3.0	i	6.0%	15.0
Cc1cccc(NC(=O)c2cc3n(n2)C(C(F)(F)F)CC(c2ccc4c(c2)OCO4)N3)c1 (stereo not given)	0.96	0.98	17.0	i	3.0%	0.0
CCOC(=O)c1c(NC(=O)c2cc(C3CC3)on2)sc2c1CCCC2	1.07	2.09*	27.0*	.	14.0%	0.0
Cn1cnnc1SCC(=O)n1c2ccccc2c2ccccc21	1.01	1.11	42.0*	i	36.0%	67.0*
CCOC(=O)c1[nH]c2ccc(F)cc2c1NC(=O)C(C)N1CCc2cc(OC)c(OC)cc2C1 (stereo not given)	1	1.45	12.0	i	7.0%	11.0
CCOC(=O)N1CCN(C(=O)Nc2ccc3nc(C)c(C)nc3c2)CC1	1.12	2.22*	5.0	.	7.0%	8.0
Nc1c(C(=O)NC2CCCCC2)c2nc3ccccc3nc2n1/N=C/c1ccco1	1.05	3.68*	13.0	.	11.0%	9.0
Cc1cc(C)c2c(N)c(C(=O)N3CCN(c4ncccn4)CC3)sc2n1	1.01	2.2*	10.0	i	9.0%	13.0
c1csc(-c2cnc3ccccc3n2)c1	1.04	3.64*	7.0	.	5.0%	2.0
Cc1cc(=O)oc2cc(OCC(=O)NCCCN3CCOCC3)ccc12	1.08	1.84	5.0	i	8.0%	7.0
COCc1cc(C)nc2sc(C(=O)Nc3nccs3)c(N)c12	1.14	2.2*	0.0	.	1.0%	2.0
CCOc1cc(C(=O)N(C)c2ccccc2)cc(OCC)c1OCC	1.06	1.02	0.0	i	2.0%	5.0
O=C(COC(=O)c1cc(-c2ccco2)nc2ccccc12)NCc1ccc2c(c1)OCO2	1.04	2.08*	0.0	.	2.0%	9.0
CCOC(=O)c1cc2c(=O)n3cccc(C)c3nc2n(Cc2ccccc2Cl)c1=N	1.04	1.86	9.0	i	7.0%	7.0

Bioassay records as filed in PubChem BioAssay.
